Shown are actives, neighbours in structure and some others; about 5.3% of the full set was active somewhere.
HCV inh: inhibitors of hepatitis C virus infection; Huh7.5.1 HCVcc-Cre infection, luciferase reporter, 44 h; Potency, µM (top dose mostly 41.8 µM), actives largely listed as inhibitors; 340,000 tested, 3.4% active; AID 651820; active = well fitted inhibition curve with a large enough effect; inconclusive = small, poorly fitted or top-dose-only effect, or another doubt; inactive = no such curve, though single readings can be large or run the other way
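Cells seeded at 1,000/well and cultured 4 h, then compounds added followed by HCVcc-Cre virus (~0.5 moi). After 44 h further culture, luciferase substrate was added, plates held 15 min at room temperature, and luminescence read for 15 sec.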
FMDV inh: antivirals against foot and mouth disease virus. 410,000 tested, 1.2% active. FMDV antiviral cell-based qHTS. Potency, µM (top dose mostly 57.9 µM), most hits filed as inhibitors; calls by dose curve; tested in HEK293T cells; note: read-out not given here; nearly all actives have a fitted effect of over 45% in size
VACV mCherry inh: vaccinia inhibition (mCherry reporter) | Vaccinia virus mCherry reporter infection, fluorescence | Potency, µM (top dose mostly 36.5 µM), actives largely listed as inhibitors | 310,000 tested, 0.63% active | AID 720579; calls by dose curve; tested in A549 cells; note: nearly all actives have a fitted effect of over 35% in size
MARV entry inh: inhibitors of Marburg virus binding or cell entry. Potency, µM (series often up to 37.8 µM), most hits filed as inhibitors. 300,000 tested, 1.8% active. Marburg virus pseudotyped entry inhibition, cell reporter. AID 540276; calls by dose curve; tested in HEK293 cells
Vaccinia Venus: inhibitors of vaccinia virus (Venus reporter); Vaccinia virus Venus reporter expression, fluorescence; Potency, µM (titrated, usually from 36.5 µM), usual class: inhibitors; 330,000 tested, 0.46% active; calls by dose curve; tested in A549 cells; note: nearly all actives have a fitted effect of over 30% in size
LASV entry inh: Lassa virus entry inhibition; Potency, µM (top dose mostly 37.9 µM), most hits filed as inhibitors; Lassa virus pseudotype entry inhibition, cell reporter; 300,000 tested, 1.2% active; calls by dose curve; tested in HEK293 cells; note: nearly all actives have a fitted effect of over 50% in size
Hits are given with their value; . = inactive; ? = inconclusive; / = no result given; ! = not confirmed by another sample; [ ] = dose if it differs, or a comment.

SMILES	HCV inh	FMDV inh	VACV mCherry inh	MARV entry inh	Vaccinia Venus	LASV entry inh
Cc1cccc(N2CCN(Cc3nnc(-c4ccccc4C)o3)CC2C)c1 (centres undefined)	/	.	.	.	.	.
Cc1nn(-c2ccccc2)c(C)c1NC(=O)COc1ccc(Br)cc1Cl	?	22µM	.	.	.	?
C=C(C)CO[C@H]1C=C[C@@H](c2ccccc2)O[C@H]1CO	/	/	/	.	/	/
CCc1ccc2oc(C(=O)NCC(c3ccc(Cl)cc3)N3CCOCC3)c(C)c2c1 (centres undefined)	/	.	.	.	.	.
Cn1c(=O)c2c(c3ccccc31)OC(=O)CC2c1ccc(C(F)(F)F)cc1 (centres undefined)	/	.	.	.	.	.
COc1ccc(OC)c(C2C3=C(COC3=O)Nc3cc4c(cc32)OCO4)c1 (centres undefined)	.	.	/	0.26µM	/	.
O=C(N/N=C/c1ccccc1)c1ccc(CN2C(=O)c3cccc4cccc2c34)cc1	?	.	.	.	.	.
Cc1cc(O)c(C(=O)/C=C/c2ccc(Cl)cc2)c(=O)o1	.	25µM	.	.	.	.
CC(C)(C)SCCNC(=O)c1ccccc1	.	.	/	.	?	?
CCOC(=O)c1ccccc1NC(=O)c1c(F)c(F)c(F)c(F)c1F	10µM	.	/	?	/	.
C=C(C)Cc1c(C)c(C#N)c2[nH]c3ccccc3n2c1=O	?	?	.	13µM	.	?
CC(C)Cn1nc(NC(=O)c2cccs2)c2cc3ccccc3nc21	8.91µM	.	/	/	/	/
O=C(N/N=C/c1ccc(O)cc1O)c1ccc(CN2C(=O)c3cccc4cccc2c34)cc1	?	.	2.5µM	3.2µM	?	5.2µM
O=C(CN1CCN(S(=O)(=O)N2CCOCC2)CC1)Nc1cc(Cl)ccc1Cl	?	28µM	.	?	.	/
Cc1c(C(=O)N2CCN(C(C)C)CC2)sc2ncnc(NCc3ccco3)c12	/	.	.	/	.	/
CCOC(=O)c1c(NC(=O)C2c3ccccc3Oc3ccccc32)sc(C)c1C	/	?	.	.	.	.
O=C(Nc1ccn(Cc2ccccc2F)n1)c1ccc(COc2ccccc2Cl)cc1	15.8µM	?	?	?	?	?
COc1ccc(-c2nn(C)c3sc(C(=O)Nc4cc(OC)c(OC)c(OC)c4)cc23)cc1OC	/	.	.[7.34 µM]	?	.[7.34 µM]	?
CC(=O)OC(C)C1C2=C(C(=O)CC1(C)O)C(=O)c1c(ccc(-c3ccc4c(c3O)C(=O)C3=C(C4=O)C(C(C)OC(C)=O)C(C)(O)CC3=O)c1O)C2=O (centres undefined)	?	17.8µM	?	.	.	.
NC(=O)CCC(NC(=O)OCc1ccccc1)C(=O)OCC(=O)c1ccccc1 (centres undefined)	/	.	.	/	.	/
CCOC(=O)NN=C1C[C@@H](O)[C@@H](O)[C@@H]2[C@H]3C(=O)N([C@@H](C)c4ccccc4)C(=O)[C@@H]3CC[C@H]12	/	/	/	.	/	/
Cc1ccc(NC(=O)C2(c3ccccc3)CC2(Cl)Cl)cc1C (centres undefined)	.	.	.	.	.	.
CCN(Cc1ccccc1)CC(O)COC(c1ccc(OC)cc1)c1ccc(OC)cc1 (centres undefined)	?	.	.	?	.	?
O=C(COC(=O)Cc1ccc(-c2ccccc2)cc1)NCc1ccccc1	.	.	/	.	/	.
Cc1ccc(Cn2c(=N)c(C(=O)NCc3ccco3)cc3c(=O)n4ccccc4nc32)cc1	11µM	.	.	13µM	.	?
SMILES	HCV inh	FMDV inh	VACV mCherry inh	MARV entry inh	Vaccinia Venus	LASV entry inh
CC(=O)Oc1ccc2c(c1)CC[C@@H]1[C@@H]2CC[C@]2(C)[C@@H](O)CC[C@@H]12	/	.	.	/	.	/
CNC(=O)c1sc2ncccc2c1-n1cccc1	/	.	.	/	.	.
Cc1cccc(N2CN=c3s/c(=C/c4ccncc4)c(=O)n3C2)c1	/	/	/	.	/	/
Cc1ccc(-c2noc(C(C)NS(=O)(=O)c3ccc(C)cc3)n2)cc1 (centres undefined)	/	.	.	/	.	.
Cc1ccc(S(=O)(=O)NCCSc2nnnn2-c2cc(C)ccc2C)cc1	?	.	.	?	?	8.9µM
COC(C(=O)C(O)C(C)O)C1Cc2cc3cc(OC4CC(OC5CC(O)C(O)C(C)O5)C(O)C(C)O4)c(C)c(O)c3c(O)c2C(=O)C1OC1CC(OC2CC(OC3CC(O)C(OC)C(C)O3)C(O)C(C)O2)C(O)C(C)O1 (centres undefined)	1µM	.	?	.	?	.
Nc1nc(-c2ccc(NC(=O)c3ccco3)cc2)cs1	?	.	?	5µM	?	?
O=C(CN1CCN(Cc2ccccc2Cl)C1=O)NCCCN1CCOCC1	.	.	/	/	/	/
CCOc1ccc(N(CC(=O)NC2CCCCC2)C(=O)CCCC(=O)Nc2ccccn2)cc1	.	.	.	.	.	10µM
CCOC(=O)c1ccc(N2C(=O)C[C@@H](Sc3nnc(C)s3)C2=O)cc1	/	/	/	.	/	/

Source: PubChem BioAssay (National Center for Advancing Translational Sciences (NCATS))
